# Bioassay records deposited in PubChem BioAssay by National Center for Advancing Translational Sciences (NCATS).
# NS1 function inh – blocks influenza NS1 protein function. 270,000 compounds, 0.4% hits. Potency, µM (series often up to 46.1 µM), without a hit: at the highest dose activity, positive = more growth; calls by dose curve; further: potency means the concentration at half of the fitted maximal effect; actives are rising curves; nearly all actives have a fitted effect of over 50% in size
#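 Recovery from NS1-induced slow growth read by OD600 in budding yeast switched to galactose assay medium (pH 6.0, -URA) at 1:100 dilution. Compound 23 nl per well; the matching strain lacking NS1 serves as control.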
# Shiga inhibitor – inhibitors of Shiga toxin in Vero cells. Vero cells, Shiga toxin protein synthesis inhibition reporter. inhibition, % at 38.7 µM. 290,000 compounds, 9.2% hits. AID 2315; in the data active means inhibition mostly above about 28%, no sharp cut-off; inactive means mostly below about 43%; further: 0% is about no effect
# Pf growth 48h – P. falciparum growth inhibition at 48 hours (one generation) | P. falciparum luciferase growth in erythrocytes, 48 h | Potency, µM (highest dose often 28.7 µM), for inactives: at the top dose activity change, negative = inhibition, hits mostly inhibitors | 310,000 compounds, 5.9% hits | AID 504832; further: potency means the concentration at half of the fitted maximal effect; on the % scale 0 is the no-effect control and ±100 the full control effect
#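 Erythrocytes infected with P. falciparum carrying an integrated firefly luciferase reporter (2% hematocrit, 0.1% parasitemia final) were exposed to compounds in RPMI 1640 with 0.5% Albumax at 37 C, 5% CO2. Growth inhibition was scored as reduced luminescence.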
# Pf growth 96h – P. falciparum growth inhibition at 96 hour, primary screen for plastid delayed-death inhibitors. Potency, µM (doses to about 28.7 µM), without a hit: top-dose activity change, negative = inhibition, most hits filed as inhibitors. 320,000 compounds, 6.9% hits. AID 504834. P. falciparum luciferase reporter growth, 96 h; further: potency means the concentration at half of the fitted maximal effect; on the % scale 0 is the no-effect control and ±100 the full control effect
#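 Compounds incubated with erythrocytes infected by luciferase-expressing P. falciparum (2% hematocrit, 0.05% parasitemia final) for 96 hours, 37 C in 5% CO2. Growth inhibition scored as decreased luciferase luminescence.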
# FBPA Giardia inh – inhibitors of Giardia lamblia fructose-1,6-bisphosphate aldolase. A8B2U2. purified Giardia FBPA. Potency, µM (titrated, usually from 59.6 µM), without a hit: top-dose activity, negative = inhibition, hits mostly inhibitors. 290,000 compounds, 0.71% hits. AID 2451; further: potency means the concentration at half of the fitted maximal effect; on the % scale 0 is the no-effect control and ±100 the full control effect; nearly all actives have a fitted effect of over 55% in size
# Target sequence (A8B2U2 whole entry, looked up): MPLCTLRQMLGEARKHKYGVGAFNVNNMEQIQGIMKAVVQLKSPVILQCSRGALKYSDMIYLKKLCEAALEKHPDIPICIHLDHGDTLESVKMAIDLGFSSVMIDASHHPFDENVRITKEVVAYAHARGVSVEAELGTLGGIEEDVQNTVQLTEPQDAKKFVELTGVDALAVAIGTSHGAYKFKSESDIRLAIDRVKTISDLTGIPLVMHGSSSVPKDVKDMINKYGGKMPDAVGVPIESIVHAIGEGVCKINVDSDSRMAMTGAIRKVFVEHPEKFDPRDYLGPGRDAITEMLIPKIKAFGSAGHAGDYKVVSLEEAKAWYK
#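 40 nM FBPA preincubated 10 min at RT with compound (up to 57.5 uM final), then substrate plus GAPDH/TPI/NAD/arsenate coupling and diaphorase/resazurin added. Fluorescence read after 20 min at RT, 525/598 nm.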
# CHX counter – counter-screen for Shiga toxin inhibitors: cycloheximide protein synthesis inhibition. cell reporter, cycloheximide protein synthesis inhibition counterscreen. max response, %. 300,000 compounds, 12% hits. AID 2314; in the data active means max response mostly above about 13%, no sharp cut-off; inactive means mostly below about 14%; further: read at 38.3 µM for the half of the compounds with a filed dose; 0% is about no effect
# * = called active by the depositor; u = inconclusive; x = no result given; [ ] = dose if it differs, or a comment. Rows were chosen to be rich in hits. Some 21% of all compounds tested hit in one or more screens of this group. Unless noted, the call rests on the fitted dose curve; in most records, active means well fitted curve in the direction sought with a large enough effect; inconclusive means small, poorly fitted or top-dose-only effect, or another doubt; inactive means no such curve, though single readings can be large; an effect the other way counts as inactive or inconclusive.
SMILES,NS1 function inh,Shiga inhibitor,Pf growth 48h,Pf growth 96h,FBPA Giardia inh,CHX counter
c1ccc2oc(Cc3ccc(Cc4nc5ccccc5o4)cc3)nc2c1,2%,14,-26%,13µM*,0%,-3
CCOc1ccc(C2NC(=O)c3sc(=S)n(-c4ccccc4)c3N2)cc1 (centres undefined),-5%,-4,4.1µM*,5.9µM*,3%,-5
Cc1cc(NCCCN2CCOCC2)n2nc(C)c(-c3ccccc3)c2n1,4%,21,u,u,4%,-1
C[C@@]12C=Cc3occc3[C@H]1CC[C@@]13C[C@@H](CC[C@H]12)[C@@](O)(CO)C3,x,21,x,x,0%,10
COc1ccccc1CNC(=O)CSc1ccc(-c2ccccn2)nn1,x,30,15%,-28%,-17%,10
Cc1ccc(-c2nc3cc(NC(=O)C(C)C)ccc3o2)cc1,-1%,95*,44%,15%,0%,73*
O=C(CCCN1CCOCC1)c1ccc2c(c1)OCCO2,-5%,76,114%,69%,0%,32*
O=C(Nc1ccccc1C(=O)OCC(=O)N1CCc2ccccc2C1)c1ccco1,-87%,73*,u,-5%,-8%,42*
COCC(=O)Nc1cc(Sc2ccccc2)ccc1N=C(NC(=O)OC)NC(=O)OC,x,x,5%,-7%,x,x
Nc1nonc1C(=O)NCCNC(=O)c1ccc(Cl)cc1,1%,5,25%,u,2%,-5
Cc1cc(=S)c2cccc(C)c2[nH]1,0%,-5,u,100%,u,-2
C=CCc1cccc([C@@H]2[C@@H](C)CC[C@H]3C(=O)N4[C@@H](c5cc(OC)c(OC)c(OC)c5)c5[nH]c6ccccc6c5C[C@H]4C(=O)N23)c1,22µM*,-5,4.1µM*,u,-12%,-3
Cc1ccccc1S(=O)(=O)Cc1ccc(C(=O)NCCCN2CCCC(C)C2)o1 (centres undefined),4%,-12,-2%,2.3µM*,-1%,-4
Cc1ccc2nc(-c3ccccc3)c(-c3ccccc3)nc2c1,6%,9,-8%,32%,1%,11
O=C(Cn1ncc2c([nH]c3ccccc32)c1=O)N1CCOCC1,-2%,6,1%,u,-5%,0
CC(C)CNS(=O)(=O)c1ccc(CCC(=O)Nc2cc(Cl)ccc2Oc2ccccc2)cc1,24%,-5,x,4.1µM*,2%,-1
CC(=O)N1c2ccc(S(=O)(=O)NCC3CCC(C(=O)N4CCC(C)CC4)CC3)cc2CC1C (centres undefined),-3%,-2,-9%,-17%,1%,-3
COc1ccc(NC(=O)CN(C)C(=O)CSc2ccc(Br)cc2)cc1,x,x,u,-29%,x,x
C=CCn1c(SCC(=O)NC(=O)NCCC)nnc1C1CCCCC1,4%,9,u,u,-8%,4
CCCCOC(=O)Oc1ccc2c(=O)c(Oc3cccc(C)c3)coc2c1,-6%,11,58%,u,-3%,35*
COCCN(C(=O)CSc1nnc(-c2ccccc2F)o1)c1c(N)n(CC(C)C)c(=O)[nH]c1=O,x,x,u,-16%,x,x
CC(C)C[C@H](NC(=O)N1CCCCCC1)C(=O)N[C@H](Cc1cn(C)c2ccccc12)C(=O)N[C@H](Cc1ccccn1)C(=O)O,x,-4,x,x,1%,-5
CCC(C)(C)NC(=O)CN(C(=O)C(=O)Nc1ccc2c(c1)OCCO2)N1CCOCC1,-3%,-6,2%,u,1%,-6
Cc1cc(C)nc(N2CCCC(C(=O)Nc3ccc4nc(C)c(C)nc4c3)C2)n1 (centres undefined),-54%,-11,12µM*,x,0%,-4
O=S(=O)(Cc1ncc(C(F)(F)F)cc1Cl)c1ccccc1,9%,51*,31%,33%,8%,45*
SMILES,NS1 function inh,Shiga inhibitor,Pf growth 48h,Pf growth 96h,FBPA Giardia inh,CHX counter
O=C(NCC1CCCCC1)c1cccc(-c2ccc(O)cc2)c1,0%,3,u,u,1%,8
COc1cc(OC)cc(C(=O)NC(=S)N(Cc2ccccc2)C(C)C)c1,u,20,u,u,21%,-3
CC(NC(=O)c1ccc(C(F)(F)F)cc1)C(c1ccccc1)N1CCOCC1 (centres undefined),x,-12,u,u,-7%,7
O=C(OCc1cccc([N+](=O)[O-])c1)c1cc(=O)[nH]c2ccccc12,1%,-11,31%,35%,0%,11
O=C(CNC(=O)c1ccc(Cl)cc1)OCc1nc2ccccc2s1,-4%,20,38%,67%,3%,7
CC1CCCCC12NC(=O)N(CC(=O)c1ccc3c(c1)OCO3)C2=O (centres undefined),x,x,6%,u,x,x
CC(=O)Nc1cc2c(cc1C(=O)c1ccc(C)cc1)OCCO2,-7%,-14,1%,-6%,7%,-1
CCc1cc2c(-c3ccccc3)cc(=O)oc2cc1OCC(C)=O,-55%,x,-24%,13µM*,5%,-3
CCN(CC)CCNC(=O)CNC(=S)N(CCCN1CCOCC1)Cc1cccs1,-1%,-16,0%,1.7µM*,1%,-2
Cc1cc(/C=C2\C(=N)N3N=CSC3=NC2=O)c(C)n1Cc1ccccc1,4%,52,5%,52%,20%,14*
COc1ccc(NC(C)=O)cc1NC(=O)CSc1nnc(-c2ccccc2)n1N,0%,60*,-7%,16%,0%,18
Cc1ccc(C)c(NC(=O)CCN2CCC(C)CC2)c1,-2%,-16,10%,5.2µM*,-1%,-2
Cc1cc(NCCCN2CCOCC2)n2nc(C)c(-c3ccc(F)cc3)c2n1,-7%,10,7.4µM*,-13%,-1%,8
Cc1ccc(C)c(NC(=O)c2ccc3ccccc3n2)c1,-14%,39,x,287%,-6%,30*
Nc1c(C(=O)Nc2nccs2)sc2nc(-c3cccs3)cc(C(F)(F)F)c12,-5%,-3,x,6%,3%,3
CC(C)(C)SCCNC(=O)c1ccc(NS(C)(=O)=O)cc1,-6%,36*,48%,4%,6%,16*
COc1cccc(N(CC(=O)NC2CCCCC2)C(=O)CCC(=O)Nc2nc(C)cs2)c1,-1%,-7,u,0%,14%,-5
Cc1cccc(OCC(=O)N2CCc3ccccc3C2)c1,-15%,33*,0%,u,-3%,27*
Cc1nc(-c2ccc(NC(=O)c3ccc(Br)o3)cc2)cs1,-12%,114*,175%,21%,1%,56*
COc1ccc2c(c1)CCC1C2CC[C@@]2(C)C1CC[C@@H]2NCCCCCCN1C(=O)C=CC1=O (some centres undefined),-9%,x,x,x,1%,x
CN(C)C(CNC(=O)c1cccc(S(=O)(=O)NCc2ccccc2)c1)c1ccccc1 (centres undefined),x,x,u,-28%,x,x
CCOc1ccc(-c2nnc(SCC(=O)NC(C)(C)C)nc2-c2ccc(OCC)c(OC)c2)cc1OC,3%,-4,2.3µM*,u,-4%,-3
